{
  "source": "PubChem BioAssay",
  "data": [
    {"assay": "viability loss of caspase-8 NB7 cells with TRAIL – with/without TRAIL, luminescence panel, confirmation (AID 651596)", "settings": "NB7 neuroblastoma + caspase-8, without TRAIL, NB7 Caspase-8, without TRAIL, mean of runs, at 10 µM", "units": {"activity": "%"}, "values": [
      {"smiles": "FC(F)(F)c1cccc(-c2nc3nc(Cl)c(Cl)nc3[nH]2)c1", "activity": 42.6},
      {"smiles": "COc1ccc(C(=O)c2c[nH]c3ccccc23)cc1", "activity": 26.6},
      {"smiles": "COc1ccc(C(=O)Nc2cccc(OC)c2)cc1", "activity": 53.9},
      {"smiles": "Cc1ccc(NC(=O)c2ccc(CSc3nnnn3C)cc2)cc1", "activity": 37.7},
      {"smiles": "Cc1cccc(C(=O)Nc2ccc(C(=O)Nc3ccc(O)cc3)cc2)c1", "activity": 89.1},
      {"smiles": "COc1cccc(-c2cc3nc(-c4ccccc4)cc(N4CCN(C(=O)c5ccoc5)CC4)n3n2)c1", "activity": 73.8},
      {"smiles": "Cc1nc(N)nc(N)c1CCCc1ccc(Cl)c(Cl)c1", "activity": 74.8},
      {"smiles": "O=C(/C(=C/c1ccc(Cl)cc1)c1nc2ccccc2[nH]1)c1ccccc1", "activity": 85.1},
      {"smiles": "CC(C)(C)c1ccc(O)c(/C=N\\O)c1", "activity": 72.9},
      {"smiles": "COc1ccccc1C(=O)NNC(=O)c1cccc(O)c1", "activity": 48.4},
      {"smiles": "CC(=O)c1c(C)[nH]c(C(=O)Nc2ccc(C)cn2)c1C", "activity": 77.6},
      {"smiles": "Cc1cccc(-n2ncc3c(N4CCC(C)CC4)ncnc32)c1", "activity": 34.7},
      {"smiles": "CN(CCO)c1cc(Sc2nc3ccccc3s2)c2nonc2c1[N+](=O)[O-]", "activity": 91.7},
      {"smiles": "Nc1nc(CCl)nc(Nc2ccc3ccccc3c2)n1", "activity": 97.8},
      {"smiles": "COc1ccc2cc(CNCCOCCOCCNCc3ccc4cc(OC)ccc4c3)ccc2c1", "activity": -2.75},
      {"smiles": "COc1ccc2nc(NC(=O)c3ccc([N+](=O)[O-])o3)sc2c1", "activity": 77.8},
      {"smiles": "OCC1OC(n2ccc3c2ncn2ncnc32)C(O)C1O", "note": "(stereo unspecified)", "activity": 95.3},
      {"smiles": "COc1ccc(-c2nnc(NC(=O)c3ccco3)s2)cc1", "activity": 60.6},
      {"smiles": "CC(OC(=O)c1ccc(S(C)(=O)=O)c([N+](=O)[O-])c1)C(=O)NC1C2CC3CC(C2)CC1C3", "note": "(stereo unspecified)", "activity": 97.9},
      {"smiles": "COC(=O)C12OCC34C(CC5C(C)=C(O)C(=O)CC5(C)C3C(O)C1O)OC(=O)C(OC(=O)C=C(C)C)C24", "note": "(stereo unspecified)", "activity": 96.2},
      {"smiles": "CCCCCCCC(=O)Nc1ccc(C(=O)N/N=C/c2cccc([N+](=O)[O-])c2)cc1", "activity": 75.9}
    ]}
  ]
}
